For some of these results: Potency and affinity values are given separately. Activity calls are given as the source filed them.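 The calls were made as follows, unless noted: active = calcium signal cut by more than 3 SD below the full-agonist control yet still positive, in both repeats and the earlier primary screen; inactive = the rest.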
Key:
[1] = system: TRPC4 beta (transient receptor potential cation channel C4), mouse; assay: activators of mouse TRPC4 channel, confirmation, cell-based, Fluo4 calcium, HEK293 TRPC4beta/mu-opioid, duplicates, 10 µM (AID 2426;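 active = fluorescence ratio normalized to control raised more than 50% in primary screen plus both repeat runs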); details: Fluo4 calcium fluorescence, at 10 µM; hits give high values
[2] = system: transient receptor potential cation channel C4 beta (TRPC4), mouse; assay: activators of mouse TRPC4 channel, confirmation, cell-based, second round, Fluo4, HEK293 TRPC4beta/mu-opioid, 1 µM (AID 2461;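 active = primary screen active and over 50% activation in each of two duplicate runs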); details: Fluo4 calcium fluorescence, at 1 µM; hits give high values
[3] = system: TRPC4 (transient receptor potential cation channel C4 beta), mouse; assay: positive allosteric modulators of mouse TRPC4, confirmation, cell-based, second round, Fluo-4, HEK293 TRPC4beta/mu-opioid, 1 µM (AID 2554;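 active = primary screen hit whose fluorescence ratio, in both repeats, exceeds the weak agonist control mean by 3 SD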); details: DAMGO EC20, Fluo-4 calcium flux, at 1 µM; hits give high values
[4] = system: TRPC4 beta (transient receptor potential cation channel C4), mouse; assay: positive allosteric modulators of mouse TRPC4, confirmation, cell-based, Fluo-4, HEK293 TRPC4beta/mu-opioid (AID 2555;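 active = primary screen hit whose calcium fluorescence ratio, in both repeats, exceeds the weak agonist control mean by 3 SD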); details: DAMGO EC20, Fluo-4 calcium flux, at 10 µM; hits give high values
[5] = target: Short transient receptor potential channel 4 (Mus musculus) (UniProt Q9QUQ5); assay: inhibitors of mouse TRPC4 channel, confirmation, cell-based, Fluo4, HEK293 TRPC4beta/mu-opioid (AID 2636); details: DAMGO, Fluo4 calcium flux, at 10 µM; hits give high values
Short transient receptor potential channel 4 (Mus musculus), sequence (Q9QUQ5 whole entry, looked up): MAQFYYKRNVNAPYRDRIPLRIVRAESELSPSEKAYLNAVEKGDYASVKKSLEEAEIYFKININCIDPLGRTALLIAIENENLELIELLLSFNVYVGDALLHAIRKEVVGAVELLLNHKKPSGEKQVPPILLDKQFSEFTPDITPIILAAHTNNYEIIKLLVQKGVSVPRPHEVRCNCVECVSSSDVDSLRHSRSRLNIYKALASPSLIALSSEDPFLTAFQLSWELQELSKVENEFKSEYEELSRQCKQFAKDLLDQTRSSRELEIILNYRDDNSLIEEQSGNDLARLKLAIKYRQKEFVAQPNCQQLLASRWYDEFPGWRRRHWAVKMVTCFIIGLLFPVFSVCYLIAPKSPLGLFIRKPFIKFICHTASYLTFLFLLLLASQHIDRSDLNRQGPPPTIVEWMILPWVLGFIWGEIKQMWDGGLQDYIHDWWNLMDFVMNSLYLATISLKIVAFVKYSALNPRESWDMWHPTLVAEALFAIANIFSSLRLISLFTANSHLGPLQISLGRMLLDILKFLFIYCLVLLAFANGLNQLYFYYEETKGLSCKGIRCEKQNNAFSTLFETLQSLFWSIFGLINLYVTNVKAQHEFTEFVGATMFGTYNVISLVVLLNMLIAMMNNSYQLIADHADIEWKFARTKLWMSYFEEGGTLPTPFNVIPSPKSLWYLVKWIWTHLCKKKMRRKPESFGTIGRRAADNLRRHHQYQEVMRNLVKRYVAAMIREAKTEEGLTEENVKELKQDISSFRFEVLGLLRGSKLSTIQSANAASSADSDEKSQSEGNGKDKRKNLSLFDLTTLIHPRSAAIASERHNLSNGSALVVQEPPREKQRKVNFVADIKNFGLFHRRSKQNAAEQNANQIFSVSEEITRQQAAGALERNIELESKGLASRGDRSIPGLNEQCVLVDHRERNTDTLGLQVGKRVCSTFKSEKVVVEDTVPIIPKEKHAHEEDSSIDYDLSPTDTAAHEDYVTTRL

[6] = target: Short transient receptor potential channel 4 (Mus musculus) (UniProt Q9QUQ5); assay: inhibitors of mouse TRPC4 channel, confirmation, cell-based, second round, Fluo4, HEK293 TRPC4beta/mu-opioid, 1 µM (AID 2637;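 active = calcium signal ratio cut to more than 3 SD under the fully stimulated control mean yet still positive, in both repeats and the primary screen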); details: Fluo4 calcium flux, DAMGO, at 1 µM; hits give high values
[7] = target: Short transient receptor potential channel 4 (Mus musculus) (UniProt Q9QUQ5); assay: mouse TRPC4 channel activators, dose response, cell-based, HEK293 TRPC4/mu-opioid, Fluo-4 calcium (AID 434937;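 active = primary screen activator hit with a dose response curve and TRPC4 channel activation at any tested dose; inactive = no activation, no dose response, or not a primary hit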)
[8] = target: Short transient receptor potential channel 4 (Mus musculus) (UniProt Q9QUQ5); assay: TRPC4 positive allosteric modulators, dose response, cell-based, HEK293 TRPC4/mu-opioid, Fluo-4 calcium, EC20 DAMGO (AID 434941;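 active = earlier screen potentiator hit that boosts the TRPC4 ion channel at some dose, with a dose response; inactive = no potentiation, no dose response, or not a prior hit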;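 also: calcium entry triggered by an EC20 dose of DAMGO at the co-expressed mu-opioid receptor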)
[9] = target: Short transient receptor potential channel 4 (Mus musculus) (UniProt Q9QUQ5); assay: mouse TRPC4 channel inhibitors, dose response, cell-based, HEK293 TRPC4/mu-opioid, Fluo-4 calcium (AID 434942;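 active = primary screen inhibitor hit that blocks the TRPC4 channel at some tested dose, yielding a dose curve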)
[10] = target: Short transient receptor potential channel 6 (Mus musculus) (UniProt Q61143); assay: inhibition of mouse TRPC6 channel, confirmation, selectivity assay for TRPC4 inhibitor project, cell-based, HEK293, membrane potential dye, duplicate (AID 434948;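 active = active in primary screen and both duplicates, each dropping signal beyond three positive-control SD with fluorescence still positive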); details: HEK293 TRPC6, membrane potential dye fluorescence, at 10 µM, stimulated with maximal-effect acetylcholine; hits give high values
Short transient receptor potential channel 6 (Mus musculus), sequence (Q61143 whole entry, looked up): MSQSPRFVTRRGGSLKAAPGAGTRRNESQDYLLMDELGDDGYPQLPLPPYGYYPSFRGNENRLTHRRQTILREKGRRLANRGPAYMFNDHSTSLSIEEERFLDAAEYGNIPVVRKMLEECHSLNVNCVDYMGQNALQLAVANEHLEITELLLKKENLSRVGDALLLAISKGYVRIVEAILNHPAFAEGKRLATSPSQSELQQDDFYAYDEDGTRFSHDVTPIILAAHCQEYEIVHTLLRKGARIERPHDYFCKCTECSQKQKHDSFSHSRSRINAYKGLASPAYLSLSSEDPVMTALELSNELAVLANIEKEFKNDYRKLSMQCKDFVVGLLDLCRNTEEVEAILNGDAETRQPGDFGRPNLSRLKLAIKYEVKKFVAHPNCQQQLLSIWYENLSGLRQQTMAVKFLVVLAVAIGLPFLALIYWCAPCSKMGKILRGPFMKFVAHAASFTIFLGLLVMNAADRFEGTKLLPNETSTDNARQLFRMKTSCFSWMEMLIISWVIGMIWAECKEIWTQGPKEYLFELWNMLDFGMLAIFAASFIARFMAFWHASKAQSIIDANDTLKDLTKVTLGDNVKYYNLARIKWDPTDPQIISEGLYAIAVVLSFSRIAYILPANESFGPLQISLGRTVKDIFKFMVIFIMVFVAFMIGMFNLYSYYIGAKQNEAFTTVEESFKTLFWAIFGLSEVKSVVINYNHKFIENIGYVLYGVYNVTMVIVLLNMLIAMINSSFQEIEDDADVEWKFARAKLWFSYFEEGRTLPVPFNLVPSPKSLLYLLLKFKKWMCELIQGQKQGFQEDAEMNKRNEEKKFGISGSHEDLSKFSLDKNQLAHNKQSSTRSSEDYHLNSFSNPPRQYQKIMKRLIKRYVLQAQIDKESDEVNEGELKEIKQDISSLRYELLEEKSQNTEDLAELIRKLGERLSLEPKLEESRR

[11] = target: Short transient receptor potential channel 6 (Mus musculus) (UniProt Q61143); assay: activation of mouse TRPC6 channel, confirmation, selectivity assay for TRPC4 activator project, cell-based, HEK293, membrane potential dye, duplicate (AID 434950;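 active = membrane potential signal rise above negative control mean plus 3 SD in both duplicates, also active in the earlier TRPC4 screen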); details: HEK293 TRPC6, membrane potential fluorescence, at 10 µM; hits give high values
[12] = target: Short transient receptor potential channel 6 (Mus musculus) (UniProt Q61143); assay: TRPC6 potentiation by TRPC4 potentiator hits, confirmation, selectivity assay for TRPC4 potentiator project, HEK293 cells, membrane potential dye, duplicate (AID 434952;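 active = compound raising the membrane signal above positive-control mean plus 3 SD in both repeats, and a primary screen hit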); details: HEK293 TRPC6, membrane potential dye fluorescence, at 10 µM, maximal acetylcholine added after compound; hits give high values
[13] = target: Short transient receptor potential channel 4 (Mus musculus) (UniProt Q9QUQ5); assay: calcium flux activators in TRPC4/5HT1a cells, counter-screen for TRPC4 activator project, cell-based, second counter screen, HEK293 TRPC4/5HT1a, Fluo-4 (AID 434977;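 active = calcium signal rise above buffer-control mean plus 5 SD in both duplicates, and also a hit in the primary screen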); details: Fluo-4 calcium flux, at 10 µM; hits give high values
[14] = calcium flux inhibitors in TRPC4/5HT1a cells, confirmation, counter-screen for TRPC4 inhibitor project, cell-based, second counter screen, HEK293 TRPC4/5HT1a, Fluo-4 (AID 434978;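 active = primary screen active whose calcium signal fell more than 3 SD beyond the full-serotonin control mean in both duplicate plates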;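 also: serotonin given first at submaximal then at maximal dose after compound preincubation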); details: Fluo-4 calcium flux, at 10 µM, serotonin added to trigger calcium flux; hits give high values
[15] = system: TRPC4 (mouse), co-expressed with 5HT1a in HEK293; assay: calcium flux potentiators in TRPC4/5HT1a cells, confirmation, counter-screen for TRPC4 potentiator project, cell-based, second counter screen, HEK293 TRPC4/5HT1a, Fluo-4 (AID 434979;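 active = signal rise over 3 SD above mean of control wells given weak agonist, in both repeats and first screen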); details: Fluo-4 calcium flux, at 10 µM, serotonin added at its EC20 dose; hits give high values
[16] = calcium flux activation in mu-opioid HEK293 cells, confirmation, counter-screen for TRPC4 activator project, cell-based, HEK293 mu-opioid receptor line (AID 449723;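 active = hit in primary screen, with calcium signal over 5 SD above buffer well mean in both duplicates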;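 also: counter screen cells carry the mu-opioid receptor alone and lack TRPC4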); details: Fluo-4 calcium fluorescence, at 10 µM; hits give high values
[17] = calcium flux enhancement in mu-opioid HEK293 cells, confirmation, counter-screen for TRPC4 allosteric potentiator project, cell-based, HEK293 mu-opioid receptor line (AID 449724;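 active = calcium signal rise more than 3 SD above the low-dose agonist control mean, in both duplicate plates and the primary screen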); details: Fluo-4 calcium flux, at 10 µM, compound added before EC20 DAMGO stimulus; hits give high values

Compound	outcome [1]	outcome [2]	outcome [3]	outcome [4]	outcome [5]	outcome [6]	outcome [7]	outcome [8]	outcome [9]	outcome [10]	outcome [11]	outcome [12]	outcome [13]	outcome [14]	outcome [15]	outcome [16]	outcome [17]	potentiation [15]	potentiation [4]	potentiation [3]
C/C=C(/C)C(=O)O[C@@H]1c2cc(OC)c(OC)c(OC)c2-c2c(cc3c(c2OC)OCO3)C[C@H](C)[C@]1(C)O	inactive	inactive	inactive	inactive	inactive	inactive	inactive	inactive	inactive	inactive	inactive	inactive	inactive	inactive	inactive	inactive	inactive			
C/C(=N\NC(=O)COc1ccc(C)cc1C(C)C)c1ccc(-n2ccnc2)cc1	inactive	inactive	inactive	inactive	inactive	inactive	inactive	inactive	inactive	inactive	inactive	inactive	inactive	inactive		inactive	inactive	10.4% (active)		
CSCC[C@H](NC(=O)N1CCn2c1nc1ccccc12)C(=O)NCc1ccc(C)cc1	inactive	inactive	inactive		inactive	inactive	inactive	inactive	inactive	inactive	inactive	inactive	inactive	inactive		inactive	inactive	6.18% (active)	30% (active)	
CCOC(=O)C1=C(C)N(C)C(=S)NC1c1cccc(Cl)c1Cl (stereo not drawn)	inactive	inactive	inactive		inactive	inactive	inactive	inactive	inactive	inactive	inactive	inactive	inactive	inactive	inactive	inactive	inactive		25% (active)	
CCCCc1ccc(NC(=O)CSc2nnc(C)c(=O)n2N)cc1	inactive	inactive	inactive		inactive	inactive	inactive	inactive	inactive	inactive	inactive	inactive	inactive	inactive		inactive	inactive	43.5% (active)	14% (active)	
COc1ccc(/C=N/n2c(SC)nnc2-c2ccccc2)cc1C	inactive	inactive	inactive		inactive	inactive	inactive	inactive	inactive	inactive	inactive	inactive	inactive	inactive		inactive	inactive	20.6% (active)	9% (active)	
CCOC(=O)C1CCCN(C(=O)CCCn2nnnc2CN2CCOCC2)C1 (stereo not drawn)	inactive	inactive	inactive	inactive	inactive	inactive	inactive	inactive	inactive	inactive	inactive	inactive	inactive	inactive		inactive	inactive	13.4% (active)		
Cc1cc2nc(CSc3ccc(Cl)cc3)cc(=O)n2[nH]1	inactive	inactive	inactive	inactive	inactive	inactive	inactive	inactive	inactive	inactive	inactive	inactive	inactive	inactive	inactive	inactive	inactive			
Cc1cc(Br)cc(C)c1OCCCCN(C)C	inactive	inactive		inactive	inactive	inactive	inactive	inactive	inactive	inactive	inactive	inactive	inactive	inactive		inactive	inactive	23.5% (active)		23% (active)
O=C(CC1C(=O)NCCN1C(=O)Nc1ccccc1)Nc1cc(Cl)cc(Cl)c1 (stereo not drawn)	inactive	inactive	inactive		inactive	inactive	inactive	inactive	inactive	inactive	inactive	inactive	inactive	inactive		inactive	inactive	21.1% (active)	15% (active)	
CN1CCN(c2ccc(S(=O)(=O)N3CCCCC3)cc2NC(=O)c2ccc(F)cc2F)CC1	inactive	inactive	inactive	inactive	inactive	inactive	inactive	inactive	inactive	inactive	inactive	inactive	inactive	inactive		inactive	inactive	14.3% (active)		
CCOc1ccc2nc(NCCNC(=O)C3CC3)c(C)cc2c1	inactive	inactive	inactive	inactive	inactive	inactive	inactive	inactive	inactive	inactive	inactive	inactive	inactive	inactive	inactive	inactive	inactive			
Cc1ccc(-n2c(N)cc(=O)nc2SCC(=O)N2CCN(c3ccccc3)CC2)cc1	inactive	inactive	inactive	inactive	inactive	inactive	inactive	inactive	inactive	inactive	inactive	inactive	inactive	inactive	inactive	inactive	inactive			
CCC(C(=O)Nc1ccccc1OC)n1c(C(=O)OC)cc2ccsc21 (stereo not drawn)	inactive	inactive	inactive		inactive	inactive	inactive	inactive	inactive	inactive	inactive	inactive	inactive	inactive		inactive	inactive	75.5% (active)	17% (active)	

Source: PubChem BioAssay
